Test results published in PubChem BioAssay (NCI).
Compounds without any hit were thinned out: in the full panel of roughly 79,000, 15% have a hit. Activity calls are given as the source filed them. No stated cut-off is given here; in the data, active means growth inhibition above about 70%; inactive means the rest.

Tests used:
[1] = NCI Yeast Anticancer Drug Screen. Data for the rad50 strain (AID 155);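 further: 0% = growth of vehicle-only cultures of the same strain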; conditions: S. cerevisiae rad50 strain growth inhibition; at 50.0 µM; hits give high values
Method in brief: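 A DNA repair-deficient yeast mutant serves as the test organism; compound-induced growth inhibition is calculated against vehicle-treated cells.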

[2] = NCI Yeast Anticancer Drug Screen. Data for the mec2-1 strain (AID 157); conditions: S. cerevisiae mec2-1 strain, at 50.0 µM, hits give high values
Method in brief: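 Growth inhibition is read against vehicle-treated controls after compound exposure of the mec2-1 yeast strain, which is defective in DNA damage repair or cell cycle control.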

[3] = NCI Yeast Anticancer Drug Screen. Data for the sgs1 mgt1 strain (AID 161);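 further: 0% = growth of cultures given vehicle only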; conditions: S. cerevisiae sgs1 mgt1 strain, at 50.0 µM, hits give high values
Method in brief: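 This yeast growth screen uses a strain with defined DNA-repair lesions; compound-treated growth is compared with vehicle-treated growth.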

[4] = NCI Yeast Anticancer Drug Screen. Data for the cln2 rad14 strain (AID 165);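 further: 0% = growth equal to vehicle treated cultures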; conditions: S. cerevisiae cln2 rad14 strain, at 50.0 µM, hits give high values
Method in brief: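 Growth inhibition, relative to vehicle-treated controls, is the read-out. The test organism is a yeast strain with defined genetic alterations, cln2 rad14.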

[5] = NCI Yeast Anticancer Drug Screen. Data for the bub3 strain (AID 167); conditions: S. cerevisiae bub3 mutant strain, at 50.0 µM, hits give high values
Method in brief: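 Inhibition values come from growth of compound-treated mutant yeast normalised to vehicle-treated controls.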

[6] = NCI Yeast Anticancer Drug Screen. Data for the mlh1 rad18 strain (AID 175); conditions: S. cerevisiae mlh1 rad18 strain growth inhibition; at 50.0 µM; hits give high values
Method in brief: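 Cells of a genetically altered yeast strain, deficient in DNA damage repair, were treated with compound. Their growth was then compared with that of vehicle-treated cultures to give inhibition.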

Measured: growth inhibition

O=[N+]([O-])c1ccc(N=CNc2ccc([N+](=O)[O-])cc2)cc1
inactive: [1] -15.9% | [2] -13.1% | [3] -1.5% | [4] -12% | [5] 17.1% | [6] -6.65%

CCCCCCCCSCCCC(=O)O
inactive: [1] -16.9% | [2] -22.8% | [3] -10.8% | [4] -11.3% | [5] -27.7% | [6] -29.2%

C[CH2][Sn]([CH2]C)([O][P+](=O)C[Si](C)(C)c1ccccc1)[O][P+](=O)C[Si](C)(C)c1ccccc1 (stereo not given)
inactive: [1] 3.8% | [2] 29.6% | [3] 12.7% | [4] -3.55% | [5] -3.35% | [6] 17.9%

O=c1c2cc(S(=O)(=O)Nc3ccc(Cl)cc3Cl)ccc2ncn1NS(=O)(=O)c1cccc2ccccc12
inactive: [1] 10.9% | [2] -5.4% | [3] 28.6% | [4] 18.8% | [5] 8.85% | [6] 14.9%

CCC1CN2CCc3cc(OC)c(OC)cc3C2CC1CC1c2cc(OC)c(OC)cc2CCN1C(=O)C1CCCN1 (stereo not given)
inactive: [1] -1.45% | [2] -1.45% | [3] 12.1% | [4] 6.85% | [5] 7.65% | [6] -3.4%

O=S(=O)(Oc1cccc2ccccc12)c1ccccc1
inactive: [1] -2.7% | [2] -2.5% | [3] -5.05% | [4] -5.45% | [5] 0.95% | [6] 8.4%

Cc1ccc(C(=O)/C=C/c2ccc3c(c2)OCO3)c(C)c1
inactive: [1] 39.9% | [2] 21.8% | [3] 52.6% | [4] -6.7% | [5] 47.5% | [6] 33.3%

NC(=S)c1ccccn1
inactive: [1] 18.6% | [2] 11.4% | [3] 32.8% | [4] -22.5% | [5] 2.4% | [6] 26.9%

CN(C)Cc1cc(N=Nc2ccccc2Cl)cc(CN(C)C)c1O
inactive: [1] -40.5% | [2] -19.1% | [3] -9.25% | [4] -14.3% | [5] 12.3% | [6] -13.4%

C=C1C(=O)OC(CCCCCCCCCCCCCC(C)=O)[C@H]1C(=O)O (stereo not given in full)
inactive: [1] 10.2% | [2] -9.75% | [3] 22.1% | [4] 4.85% | [5] -10.9% | [6] 9.8%

Cc1ccc(NC(=O)Oc2ccc(F)cc2)cc1NC(=O)Oc1ccc(F)cc1
inactive: [1] 25.9% | [2] 13.3% | [3] 15.3% | [4] 15.2% | [5] -4.95% | [6] 33.6%

COC(=O)CCSCC(N)C(=O)O (stereo not given)
inactive: [1] 1.3% | [2] -2.95% | [3] -13.3% | [4] -39.5% | [5] -0.95% | [6] -18.4%

NNC(=O)CCSCCC(=O)NN
inactive: [1] 7.85% | [2] -17.2% | [3] 3.4% | [4] -28.9% | [5] -5.95% | [6] -0.75%

CCCCCCCCCCCCCCCCCCCCCCCCCCCC
inactive: [1] -8.5% | [2] -10.1% | [3] -16% | [4] -21.2% | [5] -4.55% | [6] -22.9%

O=[N+]([O-])c1ccccc1S(=O)c1ccccc1 (stereo not given)
inactive: [1] -1.65% | [2] -0.15% | [3] -4.3% | [4] 11.2% | [5] -6.5% | [6] -6.25%

CN(C)c1ccc(/C=C/C(=O)/C=C/c2ccc(N(C)C)cc2)cc1
inactive: [1] -13.5% | [2] -2% | [3] -13.8% | [4] 7.6% | [5] -12.2% | [6] -8.9%

O=C(CC(=O)c1ccccc1)Nc1cccnc1
inactive: [1] -21.2% | [2] 8.9% | [3] -0.3% | [4] -21.2% | [5] -1.8% | [6] -6.95%

COC(=O)C1(C)CCCC2(C)C3=CC(O)C4(C(C)C)OC4C3(O)CCC12 (stereo not given)
inactive: [1] -9.4% | [2] -41.6% | [3] -8.15% | [4] 5.65% | [5] -21.9% | [6] -8.2%

CCOC(=S)SCc1cc(C(C)(C)C)c(O)c(C(C)(C)C)c1
inactive: [1] 2.7% | [2] 14.4% | [3] 20.2% | [4] -20.2% | [5] 1.15% | [6] 1.8%

c1ccc(CNC(c2ccccc2)C(NCc2ccccc2)c2ccccc2)cc1 (stereo not given)
inactive: [1] -7.35% | [2] -0.75% | [3] -14.3% | [4] -38.4% | [5] 6.15% | [6] 10.2%

CCCCOS(=O)OCCCC
inactive: [1] 22.7% | [2] 29.5% | [3] -6.1% | [4] 13.2% | [5] 0.15% | [6] -14.8%

S=C(Nc1ccccc1)N1CC2C3CCC(O3)C2C1 (stereo not given)
inactive: [1] 16.6% | [2] 12.6% | [3] 10.2% | [4] 3.15% | [5] 22.5% | [6] 22.6%

COC(=O)CCCc1ccc2c(c1)CC1(C2)Cc2cc3c(cc2C1)CCCC3
inactive: [1] -14.5% | [2] -20.4% | [3] -11.2% | [4] -15.5% | [5] -11.9% | [6] -3.85%

CCCC/C(=N/O)c1ccccc1
inactive: [1] 7.4% | [2] 0.7% | [3] -2.65% | [4] -9.1% | [5] -21.6% | [6] -6.95%

O=C(Nc1cc(S(=O)(=O)O)cc2cc(S(=O)(=O)O)c(N=Nc3cc(Nc4nc(Cl)nc(Nc5ccc(S(=O)(=O)O)cc5)n4)ccc3S(=O)(=O)O)c(O)c12)c1ccccc1
inactive: [1] 17.9% | [2] -10.1% | [3] 10.8% | [4] 3.5% | [5] 0.05% | [6] 25.2%

FC(F)(F)C(F)(F)C(F)(F)c1nnnn1-c1ccccc1
inactive: [1] 10.8% | [2] -0.8% | [3] -17.1% | [4] 3.3% | [5] -13.3% | [6] -17.1%

CC1=C(O)C(=O)C(C2=C(O)C(=O)C(C)=C(O)C2=O)=C(O)C1=O
inactive: [1] 5.3% | [2] -12.4% | [3] 24.4% | [4] 10% | [5] 5.8% | [6] 12.6%

N#CNC(=Nc1ccccc1)[N](C#N)[Sn]([c]1ccccc1)([c]1ccccc1)[c]1ccccc1
active: [1] 98.7% | [2] 98.3% | [3] 99.2% | [4] 98.7% | [5] 96.5% | [6] 98.6%

CC(C)CC(=O)Cc1nc2n(c1O)C(=N)N=N2
inactive: [1] -35.5% | [2] -15.9% | [3] -14.2% | [4] -40.7% | [5] -11.8% | [6] -20.1%

Cc1ccc(Cl)cc1NS(=O)(=O)c1ccccc1
inactive: [1] -4.35% | [2] -31.1% | [3] -2.8% | [4] -14.3% | [5] -22.8% | [6] 5.55%

Cc1nnc2n(c1=O)CCCN2C
inactive: [1] -0.35% | [2] 6.2% | [3] 11.6% | [4] -11.8% | [5] 15.8% | [6] 13.4%

Nc1cc(S(N)(=O)=O)ccc1O
inactive: [1] 10.3% | [2] -11.6% | [3] -21.9% | [4] -10.6% | [5] -12% | [6] 12.4%

C1=C(N2CCOCC2)CCC(N2CCOCC2)=C1
inactive: [1] -2.85% | [2] 21.9% | [3] 20.8% | [4] 41.9% | [5] -8.65% | [6] -12.2%

CCC1(O)CC2CN(CCc3c([nH]c4ccccc34)C(C(=O)OC)(c3cc4c(cc3OC)N(C)C3C(O)(C(=O)NCCSSCCNC(=O)C5(O)C(O)C6(CC)C=CCN7CCC8(c9cc(C%10(C(=O)OC)CC%11CN(CCc%12c%10[nH]c%10ccccc%12%10)CC(O)(CC)C%11)c(OC)cc9N(C)C58)C76)C(O)C5(CC)C=CCN6CCC43C65)C2)C1 (stereo not given)
inactive: [1] 23.4% | [2] 11.4% | [3] 24.9% | [4] 42.8% | [5] 40.1% | [6] 37.6%

CC1(C)OCC(C(O)C2OC(C)(C)OC2/C=N\O)O1 (stereo not given)
inactive: [1] -3.9% | [2] -18% | [3] -0.2% | [4] -0.5% | [5] -1.45% | [6] -17%

CCOC(=O)c1ncn2c1[nH]c(=S)c1ccccc12
inactive: [1] -14.8% | [2] -19.1% | [3] -11.2% | [4] -0.95% | [5] -17.9% | [6] -2.05%

O=[N+]([O-])C(/C=N/Nc1ccccc1)/C=N/Nc1ccccc1
inactive: [1] -5.95% | [2] -8.3% | [3] -20.8% | [4] -6.55% | [5] -24.6% | [6] -10.9%

O=C(O)CCNc1cccs1
inactive: [1] -19.6% | [2] -1.75% | [3] -26.5% | [4] -63.8% | [5] -4.85% | [6] -19.9%

Clc1c(Cl)c2ccccc2c2ccccc12
inactive: [1] 10.1% | [2] -8.4% | [3] 11.3% | [4] 8.85% | [5] 32.5% | [6] 4.85%

O=C(O)C(Br)C(Br)C(=O)Nc1cccc2ccccc12 (stereo not given)
active: [1] 98.8% | [2] 99.1% | [3] 99.2% | [4] 99.2% | [5] 98.9% | [6] 98.8%
